Measured values taken from PubChem BioAssay (EPA / NIEHS).
The source made the active and inactive calls. Rule for the calls: active = hit-call score of the fitted dose curve at least 0.9, where 1 is the maximum; inactive = score below 0.9.

Tests used:
Settings in all cases: mRNA level, 48 h; actives raise or lower the signal
[1] = read-out: Potassium channel subfamily K member 1 (KCNK1), KCNK1 (gene 3775); test: LTEA_HepaRG_KCNK1: Life Technologies and Expression Analysis (LTEA) Assay for Potassium channel subfamily K member 1 (KCNK1) using HepaRG (AID 2283511)
Method in brief: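 Differentiated HepaRG cells, 48 h exposure in serum-free induction medium with 0.5% DMSO; 8 concentrations, half-log from 100 uM, duplicate. KCNK1 mRNA by qRT-PCR, normalized to ACTB, GAPDH, POLR2A; bidirectional fit vs DMSO.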

[2] = read-out: Keratin 19 (KRT19), KRT19 (gene 3880); test: LTEA_HepaRG_KRT19: Life Technologies and Expression Analysis (LTEA) Assay for Keratin 19 (KRT19) using HepaRG (AID 2283512)
Method in brief: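 KRT19 transcript levels, measured by Fluidigm qRT-PCR against three housekeeping genes, are fitted for gain or loss of signal relative to DMSO. Human HepaRG cells receive test chemicals (top 100 uM, half-log steps, 0.5% DMSO) for 48 hours.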

[3] = read-out: JUN Transcription Factor, JUN (gene 3725); test: LTEA_HepaRG_JUN: Life Technologies and Expression Analysis (LTEA) Assay for JUN Transcription Factor using HepaRG (AID 2283513)
Method in brief: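 Cells plated 48 h, medium switched to serum-free induction medium, then dosed 48 h (100 uM top, half-log dilutions, 0.5% DMSO). RNA isolated; JUN measured by qRT-PCR against three housekeeping genes; gain or loss fitted relative to DMSO.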

[4] = read-out: Lipase C (LIPC), LIPC (gene 3990); test: LTEA_HepaRG_LIPC: Life Technologies and Expression Analysis (LTEA) Assay for Lipase C (LIPC) using HepaRG (AID 2283514)
Method in brief: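 HepaRG cells, 48 h after plating, treated in duplicate for 48 h in serum-free induction medium over 8 half-log concentrations from 100 uM, 0.5% DMSO. LIPC mRNA by TaqMan qRT-PCR normalized to ACTB/GAPDH/POLR2A; bidirectional fit versus DMSO.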

[5] = read-out: Lipoprotein lipase (LPL), LPL (gene 4023); test: LTEA_HepaRG_LPL: Life Technologies and Expression Analysis (LTEA) Assay for Lipoprotein lipase (LPL) using HepaRG (AID 2283515)
Method in brief: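 Differentiated HepaRG cells, plated 48 h, then exposed 48 h in serum-free induction medium to 8 concentrations (top 100 uM, half-log steps) in 0.5% DMSO, duplicate. LPL mRNA measured by qRT-PCR, normalized to ACTB, GAPDH and POLR2A.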

[6] = read-out: MicroRNA 122 (MIR122), gene 406906; test: LTEA_HepaRG_MIR122: Life Technologies and Expression Analysis (LTEA) Assay for MicroRNA 122 (MIR122) using HepaRG (AID 2283516); note: the transcript read is the microRNA miR-122
Method in brief: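 HepaRG plated 48 h, switched to serum-free induction medium, then treated in duplicate for 48 h (100 uM top, half-log steps, 0.5% DMSO vehicle). RNA isolated, qRT-PCR performed, concentration-response fitted both directions relative to DMSO.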

[7] = read-out: matrix metalloproteinase-10 (MMP10), MMP10 (gene 4319); test: LTEA_HepaRG_MMP10: Life Technologies and Expression Analysis (LTEA) Assay for matrix metalloproteinase-10 (MMP10) using HepaRG (AID 2283517)
Method in brief: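 Differentiated HepaRG cells in serum-free induction medium exposed 48 h in duplicate to 8-point half-log series up to 100 uM in 0.5% DMSO. mRNA quantified by qRT-PCR, normalised to ACTB, GAPDH, POLR2A; bidirectional fit versus DMSO.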

MYC, MYC (gene 4609) = test: LTEA_HepaRG_MYC: Life Technologies and Expression Analysis (LTEA) Assay for MYC using HepaRG (AID 2283518)
Method in brief: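 HepaRG, ~100,000 cells/well, collagen I; 48 h plating; serum-free induction medium; 48 h dosing, duplicate, 100 uM top, half-log, 0.5% DMSO; total RNA → qRT-PCR MYC; gain/loss fit vs DMSO.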

[8] = read-out: matrix metalloproteinase-3 (MMP3), MMP3 (gene 4314); test: LTEA_HepaRG_MMP3: Life Technologies and Expression Analysis (LTEA) Assay for matrix metalloproteinase-3 (MMP3) using HepaRG (AID 2283519)
Method in brief: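 HepaRG cells (~100,000/well) in serum-free induction medium were dosed in duplicate for 48 h with an 8-point half-log series from 100 uM, 0.5% DMSO. MMP3 mRNA was quantified by Fluidigm TaqMan qRT-PCR, normalized to three housekeeping genes.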

[9] = read-out: Nuclear factor NF-kappa-B p105 subunit (Homo sapiens) (UniProt P19838); test: LTEA_HepaRG_NFKB1: Life Technologies and Expression Analysis (LTEA) Assay for Nuclear Factor Kappa B Subunit 1 (NFKB1) using HepaRG (AID 2283521);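 note: TaqMan qRT-PCR transcript normalised to ACTB GAPDH and POLR2A housekeeping genes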
Method in brief: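 Differentiated human HepaRG cells were exposed for 48 h in serum-free induction medium to eight concentrations (top 100 uM, half-log steps, 0.5% DMSO), in duplicate. NFKB1 mRNA was measured by TaqMan qRT-PCR, normalized to ACTB/GAPDH/POLR2A, and fitted bidirectionally against DMSO.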

[10] = read-out: Protein phosphatase 2A (PPP2R4), PTPA (gene 5524); test: LTEA_HepaRG_PPP2R4: Life Technologies and Expression Analysis (LTEA) Assay for Protein phosphatase 2A (PPP2R4) using HepaRG (AID 2283522)
Method in brief: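 Readout is PPP2R4 transcript level by microfluidic qRT-PCR after 48 h chemical treatment of human HepaRG liver cells. Concentrations spanned 100 uM downward in half-log steps; gain or loss of signal was fitted relative to DMSO.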

[11] = read-out: Phosphatase and tensin (PTEN), PTEN (gene 5728); test: LTEA_HepaRG_PTEN: Life Technologies and Expression Analysis (LTEA) Assay for Phosphatase and tensin (PTEN) using HepaRG (AID 2283523)
Method in brief: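 HepaRG cells, 48 h after plating, exposed in duplicate for 48 h in serum-free induction medium to 8 half-log concentrations up to 100 uM (0.5% DMSO). PTEN mRNA by qRT-PCR, normalized to ACTB, GAPDH, POLR2A; bidirectional fit versus DMSO.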

[12] = read-out: solute carrier (SLC22A1), SLC22A1 (gene 6580); test: LTEA_HepaRG_SLC22A1: Life Technologies and Expression Analysis (LTEA) Assay for solute carrier (SLC22A1) using HepaRG (AID 2283524)
Method in brief: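 Differentiated human HepaRG cells in serum-free induction medium, exposed 48 h in duplicate to 8-point half-log series from 100 µM top in 0.5% DMSO. SLC22A1 mRNA by TaqMan qRT-PCR normalized to ACTB, GAPDH, POLR2A; bidirectional fit versus DMSO.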

[13] = read-out: Pyruvate Dehydrogenase Kinase 4 (PDK4), PDK4 (gene 5166); test: LTEA_HepaRG_PDK4: Life Technologies and Expression Analysis (LTEA) Assay for Pyruvate Dehydrogenase Kinase 4 (PDK4) using HepaRG (AID 2283525)
Method in brief: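 HepaRG cells plated 48 h, then switched to serum-free induction medium and exposed in duplicate for 48 h to 8 half-log concentrations from 100 uM in 0.5% DMSO. PDK4 mRNA measured by qRT-PCR, normalized to ACTB, GAPDH and POLR2A; bidirectional fit versus DMSO.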

[14] = read-out: NAD(P)H dehydrogenase [quinone] 1 (NQO1), NQO1 (gene 1728); test: LTEA_HepaRG_NQO1: Life Technologies and Expression Analysis (LTEA) Assay for NAD(P)H dehydrogenase [quinone] 1 (NQO1) using HepaRG (AID 2283526)
Method in brief: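 HepaRG, 48 h post-plating → serum-free induction medium → test chemical 48 h (duplicate, 100 uM top, half-log x8, 0.5% DMSO) → RNA isolation → qRT-PCR, ACTB/GAPDH/POLR2A normalization; bidirectional curve fit vs DMSO baseline.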

[15] = read-out: Nuclear factor erythroid 2-related factor 2 (Homo sapiens) (UniProt Q16236); test: LTEA_HepaRG_NFE2L2: Life Technologies and Expression Analysis (LTEA) Assay for Nuclear factor erythroid 2-related factor 2 (NFE2L2) Transcription Factor using HepaRG (AID 2283527)
Method in brief: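 Differentiated human HepaRG cells, serum-free induction medium, exposed 48 h in duplicate to eight half-log concentrations up to 100 uM in 0.5% DMSO. NFE2L2 mRNA by Fluidigm TaqMan qRT-PCR, normalised to ACTB, GAPDH, POLR2A; bidirectional change versus DMSO.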

[16] = read-out: succinate dehydrogenase complex iron sulfur subunit B (SDHB), SDHB (gene 6390); test: LTEA_HepaRG_SDHB: Life Technologies and Expression Analysis (LTEA) Assay for succinate dehydrogenase complex iron sulfur subunit B (SDHB) using HepaRG (AID 2283528)
Method in brief: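 HepaRG, 48 h exposure, 8-pt half-log series from 100 uM in 0.5% DMSO, duplicates. Readout: SDHB mRNA by Fluidigm qRT-PCR vs housekeeping genes; bidirectional fit relative to DMSO.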

[17] = read-out: Signal transducer and activator of transcription 3 (Homo sapiens) (UniProt P40763); test: LTEA_HepaRG_STAT3: Life Technologies and Expression Analysis (LTEA) Assay for Signal transducer and activator of transcription (STAT3) using HepaRG (AID 2283529)
Method in brief: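 Differentiated HepaRG cells, serum-free induction medium, dosed 48 h in duplicate, 8 half-log concentrations from 100 uM in 0.5% DMSO. STAT3 mRNA by qRT-PCR, normalised to ACTB, GAPDH, POLR2A; bidirectional fit versus DMSO.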

[18] = read-out: solute carrier (SLCO1B1), SLCO1B1 (gene 10599); test: LTEA_HepaRG_SLCO1B1: Life Technologies and Expression Analysis (LTEA) Assay for solute carrier (SLCO1B1) using HepaRG (AID 2283530)
Method in brief: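 HepaRG, serum-free induction medium, 48 h dosing, 8-pt half-log from 100 uM, 0.5% DMSO vehicle, duplicates. Readout: SLCO1B1 mRNA, qRT-PCR, ACTB/GAPDH/POLR2A normalization; up or down fit vs DMSO.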

Measured: AC50

Chain of Nuclear factor erythroid 2-related factor 2 (Homo sapiens) (Q16236 whole entry, looked up): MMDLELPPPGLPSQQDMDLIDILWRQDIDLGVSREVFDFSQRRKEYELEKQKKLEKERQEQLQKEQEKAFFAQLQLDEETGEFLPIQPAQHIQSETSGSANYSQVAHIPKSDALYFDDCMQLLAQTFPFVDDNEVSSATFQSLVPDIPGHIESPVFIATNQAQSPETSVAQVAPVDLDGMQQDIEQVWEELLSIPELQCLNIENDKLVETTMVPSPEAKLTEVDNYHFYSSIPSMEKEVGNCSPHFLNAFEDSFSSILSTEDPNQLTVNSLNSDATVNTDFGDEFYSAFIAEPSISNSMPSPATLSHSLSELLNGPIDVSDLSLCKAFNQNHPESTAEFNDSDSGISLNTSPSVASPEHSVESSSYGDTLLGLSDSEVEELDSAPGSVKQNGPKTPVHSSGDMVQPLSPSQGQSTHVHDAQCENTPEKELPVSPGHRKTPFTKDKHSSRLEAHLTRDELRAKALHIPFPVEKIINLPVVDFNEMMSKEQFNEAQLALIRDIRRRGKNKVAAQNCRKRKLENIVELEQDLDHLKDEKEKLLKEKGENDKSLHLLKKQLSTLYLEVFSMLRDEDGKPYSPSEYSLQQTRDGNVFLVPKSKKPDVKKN
Chain of Signal transducer and activator of transcription 3 (Homo sapiens) (P40763 whole entry, looked up): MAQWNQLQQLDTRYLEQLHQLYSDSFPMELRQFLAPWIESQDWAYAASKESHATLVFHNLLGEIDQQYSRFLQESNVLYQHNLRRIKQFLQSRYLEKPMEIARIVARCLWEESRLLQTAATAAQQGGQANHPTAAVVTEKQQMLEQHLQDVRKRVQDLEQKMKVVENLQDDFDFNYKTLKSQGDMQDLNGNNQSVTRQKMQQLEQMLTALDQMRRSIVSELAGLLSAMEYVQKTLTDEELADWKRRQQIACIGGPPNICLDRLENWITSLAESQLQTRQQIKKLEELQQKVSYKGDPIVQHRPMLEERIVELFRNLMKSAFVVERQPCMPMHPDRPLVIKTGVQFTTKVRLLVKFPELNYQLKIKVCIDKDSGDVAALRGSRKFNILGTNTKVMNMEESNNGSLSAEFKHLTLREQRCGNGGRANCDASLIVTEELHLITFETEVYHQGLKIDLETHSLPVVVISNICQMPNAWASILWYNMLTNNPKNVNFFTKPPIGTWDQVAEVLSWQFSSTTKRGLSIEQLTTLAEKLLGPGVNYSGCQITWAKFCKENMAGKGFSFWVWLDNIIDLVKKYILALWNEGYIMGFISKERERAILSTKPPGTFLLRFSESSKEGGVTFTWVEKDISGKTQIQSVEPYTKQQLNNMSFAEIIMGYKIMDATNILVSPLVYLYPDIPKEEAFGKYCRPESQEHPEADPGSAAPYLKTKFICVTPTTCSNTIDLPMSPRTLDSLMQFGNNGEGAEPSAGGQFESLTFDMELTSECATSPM
Chain of Nuclear factor NF-kappa-B p105 subunit (Homo sapiens) (P19838 whole entry, looked up): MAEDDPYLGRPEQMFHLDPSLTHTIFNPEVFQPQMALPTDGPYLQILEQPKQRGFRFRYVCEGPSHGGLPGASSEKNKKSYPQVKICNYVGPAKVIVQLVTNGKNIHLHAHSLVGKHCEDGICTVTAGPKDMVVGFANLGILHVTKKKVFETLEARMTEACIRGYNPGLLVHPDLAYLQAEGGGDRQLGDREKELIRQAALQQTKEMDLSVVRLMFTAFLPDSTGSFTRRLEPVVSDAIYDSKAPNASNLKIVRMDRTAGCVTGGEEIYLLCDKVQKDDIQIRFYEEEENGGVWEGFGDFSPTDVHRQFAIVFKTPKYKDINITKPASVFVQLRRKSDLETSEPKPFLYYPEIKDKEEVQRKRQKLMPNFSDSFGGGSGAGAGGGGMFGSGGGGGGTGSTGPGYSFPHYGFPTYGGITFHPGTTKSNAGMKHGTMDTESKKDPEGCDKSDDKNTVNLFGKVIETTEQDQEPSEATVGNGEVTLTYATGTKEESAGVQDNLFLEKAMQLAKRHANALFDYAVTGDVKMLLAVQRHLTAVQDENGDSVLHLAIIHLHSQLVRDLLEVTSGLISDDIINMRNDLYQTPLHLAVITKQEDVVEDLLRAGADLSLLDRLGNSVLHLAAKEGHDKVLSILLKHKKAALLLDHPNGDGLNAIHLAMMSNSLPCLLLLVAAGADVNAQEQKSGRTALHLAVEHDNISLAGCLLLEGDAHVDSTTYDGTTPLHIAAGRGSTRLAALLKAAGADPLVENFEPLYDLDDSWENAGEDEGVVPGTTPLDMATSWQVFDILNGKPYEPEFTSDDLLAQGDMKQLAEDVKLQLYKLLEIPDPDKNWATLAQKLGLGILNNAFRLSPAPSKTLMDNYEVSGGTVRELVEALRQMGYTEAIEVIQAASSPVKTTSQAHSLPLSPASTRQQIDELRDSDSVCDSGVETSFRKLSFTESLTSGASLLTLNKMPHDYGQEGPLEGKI

c1nc[nH]n1
active: [1] 0.116 µM | [7] 15.8 µM | MYC, MYC (gene 4609) 0.104 µM | [8] 0.0899 µM | [14] 0.106 µM
inactive: all other assays above

O=P(Oc1ccccc1)(Oc1ccccc1)Oc1ccccc1
active: [2] 0.981 µM | [12] 50 µM | [13] 28.4 µM | [15] 21.2 µM
inactive: all other assays above

CC(Cl)(Cl)C(=O)O
not listed: [9]
inactive: all other assays above

CCOP(=S)(Oc1ccc([N+](=O)[O-])cc1)c1ccccc1 (stereo unspecified)
active: [2] 15.9 µM | [11] 0.0422 µM | [15] 37.9 µM
not listed: [14] | [18]
inactive: all other assays above

CCOP(=S)(OCC)SCSCC
inactive: all assays above

c1ccc2c(c1)Nc1ccccc1S2
active: [2] 41.5 µM | [5] 65 µM
not listed: [9]
inactive: all other assays above

Cc1cccc(N)c1
inactive: all assays above

CSC(C)(C)C=NO
not listed: [9]
inactive: all other assays above

CC(C)(C)c1ccc(O)cc1
active: [6] 0.197 µM
not listed: [9] | [15]
inactive: all other assays above

CC(Cc1ccc(OCC(=O)O)cc1)NCC(O)c1csc(C(F)(F)F)n1 (stereo unspecified)
active: [2] 0.138 µM
not listed: [9]
inactive: all other assays above

CCCCN(CCCC)SN(C)C(=O)Oc1cccc2c1OC(C)(C)C2
inactive: all assays above

CCCCc1ccccc1
not listed: [9]
inactive: all other assays above

COCCOCCO
inactive: all assays above

OCC1CO1 (stereo unspecified)
not listed: [9]
inactive: all other assays above

ClC(Cl)(Cl)c1ccccc1
not listed: [9] | [15]
inactive: all other assays above

Nc1ccc2ccccc2c1
active: [2] 5.98 µM | MYC, MYC (gene 4609) 50 µM | [15] 29.8 µM
not listed: [9]
inactive: all other assays above

O=C(O)C(Cl)Cl
not listed: [9]
inactive: all other assays above

CCOS(=O)(=O)OCC
not listed: [9]
inactive: all other assays above

CCCN(CCC)c1c([N+](=O)[O-])cc(C(C)C)cc1[N+](=O)[O-]
active: [5] 12.5 µM | [12] 77.4 µM | [13] 20.9 µM
not listed: [9]
inactive: all other assays above

Nc1cc2c3c(c1)C(c1ccccc1)=N[C@@H](NC(=O)c1cccnc1)C(=O)N3CC2
inactive: all assays above

Nc1ccc(Cl)cc1
not listed: [9]
inactive: all other assays above

ClC(Cl)c1ccccc1
inactive: all assays above
